Experimental data as given in PubChem BioAssay (NCI).
Values joined by “and” are separate entries in the source; they are usually repeats but may differ in a detail not shown here. Identical values can stand only once. Compounds without any hit were thinned out: in the full panel of roughly 83,000, 20% have a hit.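 For each line, cells grew in 96-well plates with the test compound present at a single concentration for 48 hours.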 Values without a mark were called inactive. Active and inactive are the calls of the source.

Each compound was assayed on U251 CNS (assay: NCI-60 one-dose screen, 48 h (100 = growth as untreated, 0 = no growth, -100 = all killed)). Details: 0.01 µM.
Procedure: Growth inhibition of the U251 human tumor cell line is measured as a screen for anti-cancer activity. Cells are grown in 96 well plates and exposed to the test compound for 48 hours. Compounds are tested at a single concentration, which is 10^-5 M for most compounds. The reported endpoint is percent growth (GI% or GIPRCNT), where numbers from 0 - 100% represent growth inhibition, and numbers from -100% - 0 represent cell death. For example, a value of 40 represents 60% growth inhibition. A value of 0 means no net growth occurred over the course of the experiment. A value of -40 indicates 40% of cells at the beginning of the experiment died by the end of the experiment. A value of -100 means all cells are dead at the end of the experiment.
NCI-60 Human Tumor Cell Lines Screen was performed using the standard one-dose NCI protocol, which is described in more detail at https://dtp.cancer.gov/discovery_development/nci-60/default.htm.
Compounds with GIPRCNT values below 10 were considered active. Activity score was based on GIPRCNT using the following formula: […]
Score is 0 for GIPRCNT values of 100 or above, 50 for GIPRCNT values of 0, and 100 for GIPRCNT values of -100.

In the case of `CC(=O)O[C@H]1C(=O)[C@@]2(C)[C@H]([C@H](OC(=O)c3ccccc3)[C@]3(O)C[C@H](OC(=O)[C@H](O)[C@@H](NC(=O)c4ccccc4)c4ccccc4)C(C)=C1C3(C)C)[C@]1(OC(C)=O)CO[C@@H]1C[C@@H]2O`, the growth is reported as 27.9%.

Same assay, conditions: 2.5 µM

`CC(=O)O[C@H]1C(=O)[C@@]2(C)[C@H]([C@H](OC(=O)c3ccccc3)[C@]3(O)C[C@H](OC(=O)[C@H](O)[C@@H](NC(=O)c4ccccc4)c4ccccc4)C(C)=C1C3(C)C)[C@]1(OC(C)=O)CO[C@@H]1C[C@@H]2O` gave a growth of 12.3%.

Same assay, conditions: 5 µM

In the case of `CC(=O)O[C@H]1C(=O)[C@@]2(C)[C@H]([C@H](OC(=O)c3ccccc3)[C@]3(O)C[C@H](OC(=O)[C@H](O)[C@@H](NC(=O)c4ccccc4)c4ccccc4)C(C)=C1C3(C)C)[C@]1(OC(C)=O)CO[C@@H]1C[C@@H]2O`, the growth is reported as 13.9%.

Same assay, conditions: 10 µM

First: O=Nc1ccc(Nc2ccccc2)cc1
Second: O=c1[nH]cc(/C=N\Nc2ccccc2)c(=O)[nH]1
The growth of the first is higher: 87.8% for the first, 69.6% for the second.

Going from `CCC(=O)Oc1ccc(/C=N/NC(N)=S)nc1` to `O=C(NC(=S)Nc1ccccn1)c1ccccc1`, the growth rises from 27.3% to 94.9%.

Compared with `CN(CC(=O)O)c1ccc(/C=C/c2ccnc3ccccc23)cc1`, `CN(C)c1ccc(/C=C/c2ccnc3ccccc23)cc1N` is lower in growth: 80.3% for the first, 66.7% for the second.

Going from `O=C(CNS(=O)(=O)Cc1ccccc1)NNc1ccccc1` to `O=[N+]([O-])c1cc(S(=O)(=O)Nc2ccccc2)ccc1Cl`, the growth rises from 82.7% to 100%.

Going from `COc1ccc(N)c2c1C(=O)c1ccccc1C2=O` to `Cc1cc(C)c(N2C(=O)CC(Sc3ccccc3N)C2=O)c(C)c1` (stereo not given), the growth falls from 97.9% to 81.3%.

Compared with `Cc1cc(O)c2c(c1O)C(=O)C13C(=C2O)C(=O)C2C(O)C1C1C(O)C3C(=O)C3=C(O)c4c(O)cc(C)c(O)c4C(=O)C321` (stereo not given), `CCC(C)(c1ccc(O)c(C)c1)c1ccc(O)c(C)c1` is higher in growth: 12.3% for the first, 94.4% for the second.

Compared with `CC1CCC2(C(=O)O)CCC3(C)C(=CCC4C5(C)CC(O)C(O)C(C)(CO)C5C(O)CC43C)C2C1C` (stereo not given), `CCOC(=O)[C@]1(Br)CC[C@@]1(Br)C(=O)OCC` is lower in growth: 103% for the first, 98.3% for the second.

Compared with `C=C1N(C)c2ccc(Cl)cc2C1(C)C`, `O=S(=O)(c1cc(Cl)ccc1O)c1cc(Cl)ccc1O` is higher in growth: 22.8% for the first, 76.7% for the second.

Going from `N#C/C(=C/N1C(=O)/C(=C/c2ccc([N+](=O)[O-])cc2)SC1=S)c1nc2ccccc2s1` to `Nc1nc(N)c2cc(Sc3ccc4ccccc4c3)ccc2n1`, the growth falls from 69.4% to 27.4%.

Going from `S=C1SCN(CCc2ccccc2)CN1CCc1ccccc1` to `Cc1c(-c2ccccc2)[nH]c2ccccc12`, the growth rises from 91.3% to 106%.

Going from `COc1ccc(C(C#N)=C2C=CC(=NO)C=C2)cc1` to `O=C1C=CC(=O)N1c1ccc(N2C(=O)C=CC2=O)cc1`, the growth rises from 53.9% to 101%.

Going from `COc1cccc(C(c2cc3c(cc2O)OCO3)N2CCOCC2)c1OC` (stereo not given) to `COc1ccc2oc(-c3ccc(Cl)cc3)c(N3CCN(C)CC3)c2c1`, the growth falls from 101% to 20.1%.

First: Cn1ncc2cc3c(Nc4ccc(Cl)cc4)cccc3nc21
Second: Cc1cc(Cl)ccc1NC(=O)/C(Cl)=C1/Sc2ccccc2NC1=O
The growth of the first is lower: 81.2% for the first, 94.7% for the second.

First: O=C(O)c1ccccc1.[Ag]
Second: Cc1cc(N=C2C=CC(=[N+](C)C)C=C2)c(N)cc1N
The growth of the first is higher: 97% for the first, 93.2% for the second.

In the case of `O=C1C(Cl)=C(Cl)C(Cl)(Cl)C(Cl)C1(Cl)Cl` (stereo not given), the growth is reported as 103%.

In the case of `CC(=O)O[C@H]1C(=O)[C@@]2(C)[C@H]([C@H](OC(=O)c3ccccc3)[C@]3(O)C[C@H](OC(=O)[C@H](O)[C@@H](NC(=O)c4ccccc4)c4ccccc4)C(C)=C1C3(C)C)[C@]1(OC(C)=O)CO[C@@H]1C[C@@H]2O`, the growth is reported as 10.6% and 15.9%.
In the case of `S=P(N1CC1)(N1CC1)N1CC1`, the growth is reported as 105% and 84.1%.
For `Cn1c2nc3ccccc3c-2nc2ccccc21`, the growth was 91.4% and 90.2%.
With `CC[C@@]1(OC(=O)CN(C)C)C(=O)OCc2c1cc1n(c2=O)Cc2cc3c(N)cccc3nc2-1` the growth was 3.98% (active).
With `O=C1c2cccc3cc([N+](=O)[O-])cc(c23)C(=O)N1CCN1CCCC1` the growth was -12.3% (active).
In the case of `N#CC(=C1C=CC(=NO)C=C1)c1ccccc1`, the growth is reported as 9.88% (active).
For `ClCCn1c(CCl)nc2ccc(Cl)cc21`, the growth was -67.2% (active).

Same assay, conditions: 100 µM

`S=P(N1CC1)(N1CC1)N1CC1` gave a growth of 43.7%.
